Some of the results follow. The hit rate among all sequences tested is not known here.
B1: HC1891 (peptide)
chain: CATTPCSDSWAGNASASA
B2: HC1714 (peptide)
chain: CAMEKCSQHLAGNASASA
B3: FS-1363 (peptide)
chain: CALPQRLPRAAGNASASA
B4: HC899 (peptide)
chain: CALPQDAVSRAGNASASA
B5: FS-1466 (peptide)
chain: CALSIRDARMAGNASASA
B6: FS-136 (peptide)
chain: CALSIRDKRKAGNASASA
B7: FS-254 (peptide)
chain: CAIPARELRNAGNASASA
B8: FS-356 (peptide)
chain: CALPARDKRKAGNASASA
B9: HC562 (peptide)
chain: CALPQRAYALAGNASASA
B10: HC1197 (peptide)
chain: CALPAPNYTFAGNASASA
B11: FS-599 (peptide)
chain: CAIPARMKRAAGNASASA
B12: HC1498 (peptide)
chain: CASLTERLYVAGNASASA

Molecular target: furin, P09958
Sequence (P09958 whole entry): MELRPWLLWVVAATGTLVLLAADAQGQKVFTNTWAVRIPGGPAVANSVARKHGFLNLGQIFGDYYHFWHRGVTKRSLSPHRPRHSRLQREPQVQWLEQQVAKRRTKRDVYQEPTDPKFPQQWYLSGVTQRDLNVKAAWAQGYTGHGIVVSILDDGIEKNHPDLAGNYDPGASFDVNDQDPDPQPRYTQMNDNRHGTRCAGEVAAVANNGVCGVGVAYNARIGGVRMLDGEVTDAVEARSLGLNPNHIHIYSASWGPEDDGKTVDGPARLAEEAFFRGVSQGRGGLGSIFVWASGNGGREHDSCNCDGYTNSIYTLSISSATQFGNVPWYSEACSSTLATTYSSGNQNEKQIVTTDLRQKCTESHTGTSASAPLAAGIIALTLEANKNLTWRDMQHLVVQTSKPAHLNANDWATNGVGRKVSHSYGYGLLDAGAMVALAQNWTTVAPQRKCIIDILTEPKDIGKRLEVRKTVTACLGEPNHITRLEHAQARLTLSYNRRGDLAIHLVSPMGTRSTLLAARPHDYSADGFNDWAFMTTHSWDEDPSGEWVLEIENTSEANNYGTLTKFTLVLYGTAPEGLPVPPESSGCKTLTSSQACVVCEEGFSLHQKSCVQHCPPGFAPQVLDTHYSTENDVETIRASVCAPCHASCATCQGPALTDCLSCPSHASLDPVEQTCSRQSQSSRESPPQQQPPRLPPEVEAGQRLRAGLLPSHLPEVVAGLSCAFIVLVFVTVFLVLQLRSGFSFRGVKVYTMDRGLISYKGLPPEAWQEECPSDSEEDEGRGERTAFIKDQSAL
Assay: furin cleavage Z-score vs untreated control; higher = more cleavage, active = 3.5 or more, inactive = 1 or less, 8 variable residues between constant flanks
Method in brief: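 Furin-free reactions served as the baseline for the cleavage Z-score, which is the log read count lowess-adjusted and scaled by median absolute deviation. Counts came from released DNA, adapter-tagged by PCR and sequenced. Purified furin had cut 8-mer peptides fused to a cDNA oligonucleotide on magnetic beads during 7.5, 15 or 30 min at 1:10 enzyme:substrate.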
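Also: purified furin at 1:10 enzyme:substrate in 50 mM HEPES pH 7.5.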

Sequence | furin cleavage Z-score (7.5 min) | furin cleavage Z-score (15 min) | furin cleavage Z-score (30 min)
B1 | -1.12 (inactive) | -0.376 (inactive) | -2.36 (inactive)
B2 | 1.25 | 0.88 (inactive) | 0.181 (inactive)
B3 | 10.1 (active) | 7.22 (active) | 9.33 (active)
B4 | 0.79 (inactive) | -0.97 (inactive) | -1.66 (inactive)
B5 | -0.476 (inactive) | 0.981 (inactive) | -0.151 (inactive)
B6 | 4.28 (active) | 3.15 | 5.72 (active)
B7 | 1.11 | 0.407 (inactive) | -8.8e-05 (inactive)
B8 | 3.1 | 4.69 (active) | 4.42 (active)
B9 | -0.111 (inactive) | 0.523 (inactive) | 0.909 (inactive)
B10 | 0.169 (inactive) | -0.15 (inactive) | -0.727 (inactive)
B11 | 10.3 (active) | 9.08 (active) | 8.29 (active)
B12 | -0.595 (inactive) | 0.519 (inactive) | 0.245 (inactive)

— the supplement of paper PMC3545927
